# Results as given in PubChem BioAssay.
# Active and inactive are the calls of the source. Unless noted, the rule behind the calls is not given here.
# Key:
# [1] = HepG2 liver cancer cell viability effects, profiling panel, resazurin fluorescence, 24 h, PK04 Diversity Set (AID 1172); details: higher = more signal; note: test concentration not given here
# [2] = basal S. cerevisiae growth modulation, no modifier, primary screen, OD600, strain BY4716, 24 h, basal condition (AID 1173); details: OD600, 24 h, higher = more signal, called active from +8 up or from −8 down
# [3] = MM1S myeloma cell viability, profiling panel, resazurin fluorescence, basal, 24 h, PK04 Diversity Set (AID 1174); details: higher = more signal, called active from +8 up or from −8 down;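 note: MM1S multiple myeloma cell line; test concentration not given here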
# [4] = target: Dihydroorotate dehydrogenase (quinone), mitochondrial (Plasmodium falciparum (isolate 3D7)) (UniProt Q08210); test: PfDHODH enzyme inhibitors, primary screen, biochemical, C-terminal His tag, absorbance 600 nm (AID 1175); details: DCIP absorbance 600 nm, higher = more signal, called active from +8 up or from −8 down;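 note: recombinant parasite enzyme with a five histidine tag at its C terminus; test concentration not given here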
# [5] = P. aeruginosa biofilm formation inhibitors, primary screen, strain PAO1, LB-PBS medium, absorbance 600 nm (AID 1176); note: test concentration not given here; details: P. aeruginosa PAO1 growth/biofilm, A600, 12 h; higher = more signal
# [6] = S. cerevisiae RM11-1a growth modifiers, primary screen, strain RM11-1a, OD600, basal, 24 h (AID 1177); details: OD600, 24 h, higher = more signal, called active from +8 up or from −8 down;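 note: cultures grown under basal conditions with no added stressor; test concentration not given here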
# [7] = E. coli acrAB mutant growth effects, primary screen, E. coli filamentation inducers, strain DRC39, OD650, 24 h (AID 1178); details: higher = more signal, called active from +8 up or from −8 down;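 note: growth measured as culture turbidity by optical density at 650 nm; test concentration not given here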
# [8] = E. coli acrAB mutant growth effects, primary screen, E. coli filamentation inducers, strain DRC39, OD650, 48 h (AID 1179);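 note: screen aims at cell division blockers that make cells filament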; details: E. coli DRC39 delta-acrAB growth, higher = more signal, called active from +8 up or from −8 down
# [9] = RPMI8226 myeloma cell viability, profiling panel, resazurin fluorescence, basal, 24 h, PK04 Diversity Set (AID 1180); details: higher = more signal;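 note: RPMI8826 multiple myeloma cell line at 5000 cells per well; test concentration not given here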
# [10] = target: E3 ubiquitin-protein ligase XIAP (Homo sapiens) (UniProt P98170); test: XIAP binders, primary screen, biophysical, small-molecule microarray, fluorescence 635 nm (AID 1181); details: small-molecule microarray binding, higher = more signal;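 note: score merges 667 nm emission and signal to noise over triplicate slides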
# E3 ubiquitin-protein ligase XIAP (Homo sapiens), sequence (P98170 whole entry, looked up): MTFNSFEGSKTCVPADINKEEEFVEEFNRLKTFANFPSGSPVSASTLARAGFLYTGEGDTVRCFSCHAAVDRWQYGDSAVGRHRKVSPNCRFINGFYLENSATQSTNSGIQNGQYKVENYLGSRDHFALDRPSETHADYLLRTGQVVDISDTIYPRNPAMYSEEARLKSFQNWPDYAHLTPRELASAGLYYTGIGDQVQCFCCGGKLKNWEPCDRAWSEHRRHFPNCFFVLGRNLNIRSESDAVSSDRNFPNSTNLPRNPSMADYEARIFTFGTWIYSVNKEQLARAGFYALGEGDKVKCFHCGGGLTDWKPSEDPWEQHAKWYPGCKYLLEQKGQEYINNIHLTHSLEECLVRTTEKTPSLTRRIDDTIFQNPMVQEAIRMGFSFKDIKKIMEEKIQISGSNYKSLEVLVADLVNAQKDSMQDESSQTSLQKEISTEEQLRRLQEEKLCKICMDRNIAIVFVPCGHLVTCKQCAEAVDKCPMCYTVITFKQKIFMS
# Dihydroorotate dehydrogenase (quinone), mitochondrial (Plasmodium falciparum (isolate 3D7)), sequence (Q08210 whole entry, looked up): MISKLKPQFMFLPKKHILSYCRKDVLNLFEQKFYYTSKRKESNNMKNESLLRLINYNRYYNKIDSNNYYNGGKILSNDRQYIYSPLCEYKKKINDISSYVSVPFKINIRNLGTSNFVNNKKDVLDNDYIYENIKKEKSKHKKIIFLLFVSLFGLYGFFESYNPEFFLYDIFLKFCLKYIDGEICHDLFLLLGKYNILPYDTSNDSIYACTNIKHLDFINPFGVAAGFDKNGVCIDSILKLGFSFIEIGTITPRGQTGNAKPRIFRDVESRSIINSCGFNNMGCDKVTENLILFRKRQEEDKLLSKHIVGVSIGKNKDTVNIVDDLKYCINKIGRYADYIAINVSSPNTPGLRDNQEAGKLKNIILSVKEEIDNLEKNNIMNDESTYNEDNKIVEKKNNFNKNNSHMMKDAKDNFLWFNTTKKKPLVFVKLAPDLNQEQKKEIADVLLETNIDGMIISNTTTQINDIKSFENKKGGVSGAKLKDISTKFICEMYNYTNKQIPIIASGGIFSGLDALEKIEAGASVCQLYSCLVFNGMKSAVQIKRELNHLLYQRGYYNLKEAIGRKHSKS
Structure (SMILES),z-score [1],z-score [2],z-score [3],composite z-score [4],z-score [5],z-score [6],z-score [7],z-score [8],z-score [9],composite z-score [10]
Cc1ccc(S[C@]2(C(=O)NCCN3CCOCC3)CC(=O)N(C3Cc4ccccc4C3)[C@@H]2c2ccc(CO)cc2)cc1,-0.211,0.884 (inactive),-0.209 (inactive),0.408 (inactive),0.0435 (inactive),0.948 (inactive),0.435 (inactive),0.337 (inactive),-0.109,-0.0282
CCCN1C(=O)[C@@H]2Cc3c([nH]c4ccccc34)[C@@H](c3cccc(O)c3)N2C1=O,0.944,0.852 (inactive),0.327 (inactive),-0.931 (inactive),0.764 (inactive),0.0696 (inactive),0.19 (inactive),0.0246 (inactive),0.0074,-0.313
[N-]=[N+]=NCc1ccccc1C[C@]1(C(=O)NCCN2CCOCC2)N=C(c2ccc(OCCCO)cc2)O[C@H]1c1ccccc1,0.383,-2 (inactive),-0.0784 (inactive),-0.603 (inactive),0.193 (inactive),-0.65 (inactive),1.24 (inactive),0.535 (inactive),0.166,0.131
CC(C)CCC[C@@H](C)[C@H]1CC[C@@]2(C)C3=C(CC[C@]12C)[C@@]1(C)CC[C@H](OC(=O)c2ccc(N)cc2)C(C)(C)C1CC3 (stereo not given in full),-0.322,-0.863 (inactive),0.467 (inactive),-2.03 (inactive),0.589 (inactive),-2.11 (inactive),0.965 (inactive),1.16 (inactive),0.826,0.45
CCOc1cc(C(O)C2C=CC3C(=O)NC(=O)C3N2Nc2ccccn2)ccc1O (stereo not given),-1.35,1.67 (inactive),-1.33 (inactive),0.21 (inactive),0.599 (inactive),0.24 (inactive),-1.17 (inactive),-0.0662 (inactive),-0.672,0.0652
CCOC(=O)C[C@H]1[C@H](OC(=O)c2ccccc2-c2ccccc2)[C@@H](NC(=O)c2ccccc2)c2cc(OCCCO)ccc2N1C(=O)Cc1ccc(OC)cc1,0.834,0.606 (inactive),-0.397 (inactive),-0.369 (inactive),0.142 (inactive),0.143 (inactive),0.228 (inactive),0.15 (inactive),-0.37,0.0871
C[N+](C)(C)CCCC[C@@H]1NC(=O)[C@@H]2C[C@H](C(=O)O)[C@H](c3cccc(OCCO)c3)N2C1=O,0.72,-0.219 (inactive),0.838 (inactive),0.284 (inactive),-0.351 (inactive),-0.126 (inactive),1.13 (inactive),1.36 (inactive),0.826,-0.131
[N-]=[N+]=Nc1ccccc1[C@H]1OC(c2ccc(OCCCO)cc2)=N[C@@]1(Cc1ccccc1)C(=O)NCc1ccccc1,-0.171,-1.95 (inactive),-3.89 (inactive),0.928 (inactive),0.124 (inactive),-0.947 (inactive),2.01 (inactive),1.76 (inactive),-3.99,0.0917
O=C1N(CCS(=O)(=O)c2ccccc2)Cc2ccccc2C[C@@]12COC(c1ccc(OCCCO)cc1)=N2,0.0549,1.58 (inactive),-5.12 (inactive),-0.211 (inactive),0.0379 (inactive),2.14 (inactive),0.862 (inactive),-0.691 (inactive),-3.43,0.167
CC(C)C[C@@H]1NC(=O)[C@@H]2C[C@H](C(=O)NCc3ccc(F)cc3)[C@H](c3ccc(O)cc3)N2C1=O,-1.5,0.0288 (inactive),0.429 (inactive),-1.36 (inactive),0.891 (inactive),-0.647 (inactive),-0.52 (inactive),-1.2 (inactive),0.734,0.222
Cc1ccccc1C(O)C1C=CC2C(=O)N(Cc3ccccc3)C(=O)C2N1n1cnnc1 (stereo not given),1.09,0.232 (inactive),-0.562 (inactive),-0.407 (inactive),0.726 (inactive),-0.226 (inactive),-0.197 (inactive),0.208 (inactive),-0.408,-0.184
COCCCNC(=O)[C@]1(Cc2ccccc2CN=[N+]=[N-])N=C(c2ccc(OCCCO)cc2)O[C@@H]1c1ccccc1CN=[N+]=[N-],-0.504,0.409 (inactive),-2.2 (inactive),0.502 (inactive),1.29 (inactive),-0.605 (inactive),0.445 (inactive),0.0972 (inactive),-2.03,0.0427
COC(=O)[C@@]1(Cc2ccccc2)[C@H]2c3cc(C(=O)N4CCCC4)n(Cc4ccccc4)c3C[C@H]2CN1C(=O)c1ccccc1,-2.54,0.717 (inactive),-1.12 (inactive),-0.237 (inactive),0.895 (inactive),0.235 (inactive),-0.78 (inactive),-0.591 (inactive),-3.29,0.421
COC(=O)[C@@]1(Cc2ccc(F)cc2)[C@@H]2[C@@H](CC(=O)[C@H]2CC(=O)C(=O)N2CCCC2)CN1C(=O)c1ccccc1,-0.572,0.508 (inactive),-1.78 (inactive),-0.238 (inactive),1.03 (inactive),0.23 (inactive),-1.25 (inactive),-0.212 (inactive),-3.35,-0.0553
CCCCC(=C=CC[C@H](O)c1cccc(OCCO)c1)C[C@H](O)COCc1ccccc1,1.38,-0.919 (inactive),0.202 (inactive),-1.06 (inactive),0.342 (inactive),0.178 (inactive),0.525 (inactive),0.122 (inactive),0.774,-0.165
O=C1NC(=O)C2C1C=CC(C(O)c1ccc(-c3ccccc3)s1)N2Nc1ccccn1 (stereo not given),-1.04,1.14 (inactive),-1.12 (inactive),1.24 (inactive),1.23 (inactive),0.347 (inactive),0.547 (inactive),0.193 (inactive),-1.17,0.549
CCCCC=C[C@@H](NC(=O)CCc1ccccc1)c1ccccc1,-1.61,0.927 (inactive),-2.09 (inactive),-0.739 (inactive),1.16 (inactive),0.929 (inactive),-0.0955 (inactive),-0.169 (inactive),-3.6,-0.154
C=CCC(OC(C)=O)[C@@H]1[C@@H](N(Cc2cccc3ccccc23)C(=O)Cc2ccc(F)cc2)c2cc(OCCCO)ccc2N1C(=O)Cc1ccc(OC)cc1 (stereo not given in full),0.303,-1.61 (inactive),0.738 (inactive),-0.83 (inactive),-0.206 (inactive),-1.16 (inactive),0.248 (inactive),0.927 (inactive),1.01,-0.01
C=CCN1C(=O)[C@@]2(O[C@@H](CCn3cc([C@H](O)c4ccccc4)nn3)[C@H]([Si](C)(C)c3ccc(OC)cc3)[C@H]2C)c2cc(NC(=O)c3ccc(OC)cc3)ccc21,-1.55,0.336 (inactive),-2.19 (inactive),0.874 (inactive),0.389 (inactive),2.42 (inactive),0.628 (inactive),0.146 (inactive),-2.35,0.176
C=C(CCCC)/C(=C/C[C@H](OC(=O)c1ccncc1)c1ccc(CO)o1)c1cc(C(=O)OC)ccc1OC,-0.673,-0.756 (inactive),-2.13 (inactive),-3.99 (inactive),0.898 (inactive),-0.145 (inactive),-0.861 (inactive),-0.528 (inactive),-0.963,0.0537
CN(C)C(=O)[C@@]1(Cc2ccccc2N=[N+]=[N-])N=C(c2ccc(OCCCO)cc2)O[C@H]1c1ccccc1N=[N+]=[N-],-0.663,0.582 (inactive),-1.8 (inactive),1.32 (inactive),-0.73 (inactive),2.9 (inactive),0.732 (inactive),-0.421 (inactive),-2.2,1.98
